Measured values as given in PubChem BioAssay AID1159580 (chemical genetic matrix, 2015).
Screen size: about 5,500 compounds; about 2,000 (36%) were called active. Inconclusive results (about 18%) are left out. Rule as the data show it: active = normalized growth mostly below about 0.91 (no sharp cut-off); inconclusive = no clear call, values can overlap the other calls; inactive = mostly above about 0.92. Some of the results follow.

Test: chemical genetic growth profiling, strain panel (AID 1159580);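 also: tested at 20 µM; growth read once vehicle control cultures reached saturation at 30 °C; 1 = growth at the plate median or of vehicle wells; lower values mean less growth of the strain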
Conditions: S. cerevisiae deletion strains, growth OD

Measured: normalized growth

C=C(C)C1Cc2c(ccc(C(=O)O)c2O)O1 (stereo not given)
active: locus YDL185W, strain tfp1, hits give low values 0.86 | locus YIL125W, strain kgd1, hits give low values 0.91 | locus YKL009W, strain mrt4, hits give low values 0.865 | locus YKL068W, hits give low values 0.91 | locus YNL271C, strain bni1, hits give low values 0.9 | locus YNL298W, strain CLA4, hits give low values 0.795
inactive: locus YBR021W, strain FUR4, hits give low values 0.931 | locus YBR229C, strain ROT2, hits give low values 0.984 | locus YCL029C, strain bik1, hits give low values 0.979 | locus YDL035C, strain GPR1, hits give low values 1.03 | locus YDL074C, strain BRE1, hits give low values 1.02 | locus YDL101C, strain DUN1, hits give low values 1.02 | locus YDL134C, strain PPH21, hits give low values 1.03 | locus YDL192W, strain arf1, hits give low values 0.965 | locus YDR101C, strain arx1, hits give low values 0.954 | locus YDR162C, strain NBP2, hits give low values 1.03 | locus YDR318W, strain mcm21, hits give low values 0.963 | locus YDR388W, hits give low values 0.953 | locus YDR502C, strain sam2, hits give low values 0.979 | locus YEL061C, strain CIN8, hits give low values 0.991 | locus YER110C, hits give low values 0.944 | locus YER155C, strain BEM2, hits give low values 0.946 | locus YER167W, strain BCK2, hits give low values 1 | locus YGL078C, strain dbp3, hits give low values 0.932 | locus YGL086W, strain mad1, hits give low values 0.982 | locus YGL248W, strain PDE1, hits give low values 1 | locus YGR135W, strain pre9, hits give low values 0.969 | locus YGR252W, strain gcn5, hits give low values 0.871 | locus YHR030C, strain SLT2, hits give low values 0.982 | locus YHR079C, strain IRE1 (second series), hits give low values 0.948 | locus YHR094C, strain hxt1, hits give low values 0.944 | locus YHR129C, strain ARP1, hits give low values 0.993 | locus YHR200W, strain rpn10, hits give low values 0.958 | locus YIL066C, strain RNR3, hits give low values 1.03 | locus YIL073C, strain SPO22, hits give low values 1.05 | locus YIR030C, strain dcg1, hits give low values 0.957 | locus YJL095W, strain BCK1, hits give low values 1.04 | locus YJL134W, strain LCB3, hits give low values 0.979 | locus YJL168C, strain set2, hits give low values 0.946 | locus YJL187C, strain SWE1 (second series), hits give low values 1.02 | locus YJR043C, strain POL32, hits give low values 1.02 | locus YJR075W, strain HOC1, hits give low values 1.01 | locus YKL085W, strain MDH1 (second series), hits give low values 0.931 | locus YKL085W, strain MDH1, hits give low values 0.931 | locus YKL190W, strain CNB1, hits give low values 0.998 | locus YKR001C, strain vps1, hits give low values 0.901 | locus YLR039C, strain RIC1, hits give low values 1.07 | locus YLR058C, strain SHM2, hits give low values 1 | locus YLR102C, strain apc9, hits give low values 0.942 | locus YLR262C, strain YPT6, hits give low values 1.08 | locus YLR268W, strain sec22, hits give low values 0.99 | locus YLR330W, strain CHS5, hits give low values 0.976 | locus YLR342W, strain FKS1 (second series), hits give low values 0.998 | locus YLR371W, strain rom2, hits give low values 0.957 | locus YLR418C, strain cdc73, hits give low values 0.957 | locus YML016C, strain PPZ1, hits give low values 0.987 | locus YML032C, strain rad52, hits give low values 0.988 | locus YML124C, strain tub3, hits give low values 0.957 | locus YMR078C, strain ctf18, hits give low values 0.923 | locus YMR223W, strain ubp8, hits give low values 0.98 | locus YMR307W, strain GAS1, hits give low values 0.972 | locus YNL067W, strain RPL9B, hits give low values 1.01 | locus YNL233W, strain BNI4, hits give low values 1.01 | locus YNL250W, strain rad50, hits give low values 0.911 | locus YNL307C, strain MCK1, hits give low values 0.95 | locus YNL322C, strain KRE1, hits give low values 0.993 | locus YNR052C, strain pop2, hits give low values 0.971 | locus YOL012C, strain htz1 1.06 | locus YOL147C, strain pex11, hits give low values 0.955 | locus YOR061W, strain CKA2, hits give low values 0.995 | locus YOR069W, strain VPS5, hits give low values 0.99 | locus YOR136W, strain idh2, hits give low values 0.985 | locus YOR144C, strain elg1, hits give low values 0.948 | locus YOR184W, strain ser1, hits give low values 0.989 | locus YOR316C, strain cot1, hits give low values 0.939 | locus YPR119W, strain clb2, hits give low values 0.943 | locus YPR141C, strain kar3, hits give low values 0.918 | locus YPR163C, strain tif3, hits give low values 0.968 | locus YPR167C, strain met16, hits give low values 0.963 | strain wtn01, hits give low values 0.972
